Measurements taken from PubChem BioAssay AID449762 (Southern Research Specialized Biocontainment Screening …, 2010).
In all, about 330,000 compounds went through this assay and about 1,900 (0.58%) were called active. Inconclusive results (about 4%) are left out. Only a sample is shown. Entries with a potency or affinity are not part of this list. Unmarked numbers belong to inactive results. Cut-off read from the data, not from the text of the source: inconclusive = inhibition above about 70% without an active follow-up result; inactive = below that.

Assay: M. tuberculosis growth inhibition, HTS (AID 449762);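 note: bacterial growth assessed after seven days of incubation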
Details: M. tuberculosis H37Rv growth inhibition, 7H9 media; at 25 µM; stronger effect = higher value

Row | SMILES | inhibition [%]
1 | Cc1ccc(NC(=O)CSc2cn[nH]n2)cc1 | -2.03
2 | CCOc1ccc(-n2c(SCC(=O)Nc3ccc(C(=O)O)cc3)nc3ccccc3c2=O)cc1 | 1.72
3 | Cc1nnc(NC(=O)CSc2nnc(Cc3cccn3C)n2C)s1 | -5.68
4 | Cc1ccc(S(=O)(=O)N(C)C)cc1NC(=O)c1cccnc1Oc1ccccc1 | -2.85
5 | O=C(Nc1ccc2c(c1)OCO2)c1cnn2c1NC(c1ccco1)CC2C(F)(F)F (stereo unspecified) | -5.12
6 | COc1ccc(-c2[nH]ncc2CN(C)Cc2ccccn2)c(OC)c1 | 4.69
7 | O=C(NCc1ccccn1)c1cc2c(ccc3ccccc32)oc1=O | -2.34
8 | CCOC(=O)N1CCC(N2Cc3cccc(C(=O)Nc4cc(F)ccc4F)c3C2=O)CC1 | -1.17
9 | CCOC(=O)c1ccccc1NC(=O)c1cccc2c1C(=O)N(C1CCN(C(=O)OCC)CC1)C2 | -3.66
10 | O=C1CCCC2=C1C(c1ccccc1)C1C(=O)c3ccccc3C1=N2 (stereo unspecified) | 0.55
11 | Cc1ccc(C2C3=C(CCCC3=O)N=C3c4ccccc4C(=O)C32)cc1 (stereo unspecified) | 4.41
12 | CCO[C@@H]1OC(C(=O)NCc2ccccc2)=C[C@H](C)[C@H]1CCCO | 0.33
13 | CCOC(=O)CSC1=C(C#N)C(C)C2=C(CCCC2=O)N1 (stereo unspecified) | 10.6
14 | CCOC(=O)CSC1=C(C#N)C(c2ccccc2C)C2=C(CCCC2=O)N1 (stereo unspecified) | -2.12
15 | Clc1cccc(CN2CCSCC2)c1Cl | 5.96
16 | O=C(OCc1ccc(O)cc1)c1c(-c2ccsc2)oc2ccc(N3CCOCC3)cc12 | -0.88
17 | COc1ccc(/C=C/c2c(-c3cccc(C)c3)oc3ccc(N4CCOCC4)cc23)cc1 | -2.46
18 | COc1ccc(-c2noc(-c3ccco3)n2)cc1OC | -0.61
19 | COc1ccc(-c2cc(C(=O)O)c3c(C)nn(-c4ccccn4)c3n2)cc1 | 10.2
20 | CCOC(=O)c1cc(-c2ccncc2)nc2c1c(C)nn2-c1ccccn1 | 0.76
21 | O=C(NC1CCCC1)C(c1ccncc1)N(C(=O)c1csnn1)C1CCCC1 (stereo unspecified) | 3.35
22 | Cc1nnsc1S(=O)(=O)c1ccccc1 | -0.59
23 | Nc1nc(-c2ccc(Cl)cc2)c(S(=O)(=O)c2ccccc2)s1 | -1.98

Row | SMILES | inhibition [%]
24 | COc1ccc(N(CC(=O)NC2CCCC2)S(=O)(=O)c2c(C)[nH]c(=O)[nH]c2=O)cc1 | -3.45
25 | Cc1ccc(OCCNC(=O)CNC(=O)c2ccc(C)cc2)cc1 | 5.29
26 | Cc1ccc(OCc2cc(C(=O)N(C)Cc3nccn3C)no2)cc1C | 8.06
27 | Cc1cc(CN(C)C(=O)c2cc(COc3ccc(C)c(C)c3)on2)on1 | 7.13
28 | Nc1c(C(=O)c2ccc(Cl)cc2)oc2ccccc12 | -21.2
29 | Cc1cc(C)c(NC(=O)C(C)(C)C)c(Cl)c1 | -1.65
30 | COc1ccc(C(CNC(=O)C(C)(C)Oc2ccc(Cl)cc2)N2CCCC2)cc1 (stereo unspecified) | -9.42
31 | COc1ccc(C(CNC(=O)C(C)(C)Oc2ccc(Cl)cc2)N2CCCCC2)cc1 (stereo unspecified) | -12.8
32 | CCN(CC)S(=O)(=O)c1ccc(NC(=O)c2ccc(Cl)nc2)cc1 | 4
33 | O=C(O)c1ccccc1/C=N/Nc1ccc(S(=O)(=O)N2CCCC2)cc1[N+](=O)[O-] | -1.83
34 | COc1ccc(Cc2nc3ccc(C(=O)N(C)C(C)c4nccs4)cc3o2)cc1 (stereo unspecified) | 1.57
35 | COc1ccc(-c2ccc([C@H]3[C@H]4C=CC[C@@H](C)[C@@H]4C(=O)N3Cc3ccccc3)c(F)c2)cc1C | -3.73
36 | CC1(c2ccc(Cl)cc2Cl)OCC(Cn2ccnc2)O1 (stereo unspecified) | -2.41
37 | CCC(C)n1ncn(-c2ccc(N3CCN(c4ccc(OCC5COC(Cn6cncn6)(c6ccc(Cl)cc6Cl)O5)cc4)CC3)cc2)c1=O (stereo unspecified) | -3.37
38 | FC(F)(F)c1cc(N2CCNCC2)c2ccccc2n1 | 4.5
39 | COc1ccc2cc(S(=O)(=O)NCc3cccnc3)ccc2c1 | -6.19
40 | c1ccc(OCc2nnc(-c3ccccc3)o2)cc1 | 3.84
41 | Oc1ccccc1-c1nnc(COc2ccc(Cl)cc2Cl)o1 | 2.32
42 | Cc1ccccc1C(=O)Nc1cccc(-c2cn3ccccc3n2)c1 | 35.7
43 | O=C(O)CCC(=O)Nc1nnc(C(F)(F)F)s1 | 5.81
44 | Cc1nnc(NC(=O)CCC(=O)NC2CCCCCCC2)s1 | 2.33
45 | CC(=O)c1cccc(S(=O)(=O)NCCC(=O)NC2CCCCCC2)c1 | 2.95
46 | CCN(CC)S(=O)(=O)c1ccc(NC(=O)c2ccc(Sc3nncn3C)c([N+](=O)[O-])c2)cc1 | 3.9
